# Screening results from PubChem BioAssay.
# S1P4 agonist: human S1P4 receptor agonism | S1P4-expressing cell line, agonist reporter assay | activation, % at 4.98 µM | hit rate 0.35% among 220,000 | AID 1509; in the data active = activation above about 11%
# p97 inhibitor: blocks human p97 ATPase activity; P55072; recombinant p97 ATPase, Kinase-Glo ATP luminescence, 3 h; inhibition, % at 8 µM; hit rate 0.42% among 220,000; AID 1481; in the data active = inhibition above about 15%
# SUMO HTRF inh: SUMOylation inhibition; hit rate 0.36% among 290,000; inhibition, % at 35 µM; HTRF SUMOylation assay, SAE1/SAE2 + UBC9, in vitro; in the data active = inhibition above about 50%, passing the limit was not always enough
# S1P4 antagonist: human S1P4 receptor antagonism; hit rate 0.26% among 220,000; O95977; inhibition, % at 4.98 µM; S1P4-expressing cells, antagonist mode, reporter read-out; AID 1510; in the data active = inhibition above about 29%
# Redox H2O2 prof: compounds producing H2O2 with reducing agent – biochemical, NIH compound library profiling, artefact control for MLSCN library redox annotation, primary screen | hit rate 0.03% among 200,000 | AID 878 | activation, % at 10 µM | DTT-dependent redox cycling H2O2, phenol red/HRP absorbance; 100% = 100 µM peroxide control, 0% = buffer;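 active = activation of at least 50% relative to the plate's high and low controls in the primary single-dose screen; inactive = activation below 50%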;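 also: compound incubated with DTT at 0.8 mM final as the reducing agent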
# S1P3 antagonist: blocks the human S1P3 receptor | CHO S1P3 NFAT-BLA reporter, FRET fluorescence, antagonist mode | inhibition, % at 4.98 µM | hit rate 0.27% among 170,000 | AID 485;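 active = inhibition above the plate cutoff, the mean inhibition of test wells on that plate plus 3 SD, cut at about 28% in these data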;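 also: cells challenged with S1P at its EC80 of 0.8 µM; blue over green emission ratio from cleaved BLA substrate after 4 h stimulation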
# Target sequence (Q99500 whole entry, looked up): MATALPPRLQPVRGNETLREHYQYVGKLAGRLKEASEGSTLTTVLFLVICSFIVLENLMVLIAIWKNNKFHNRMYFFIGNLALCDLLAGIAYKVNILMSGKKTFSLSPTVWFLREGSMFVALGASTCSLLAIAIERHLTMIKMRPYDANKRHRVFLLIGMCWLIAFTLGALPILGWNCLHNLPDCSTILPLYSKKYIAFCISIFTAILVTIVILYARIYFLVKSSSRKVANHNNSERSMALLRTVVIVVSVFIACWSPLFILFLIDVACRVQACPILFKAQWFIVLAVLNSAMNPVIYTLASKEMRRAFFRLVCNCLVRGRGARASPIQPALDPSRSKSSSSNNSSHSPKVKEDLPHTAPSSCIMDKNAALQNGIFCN
# A number is an active result; i = inactive; nt = no result given. Sampled rows, rich in hits. Any-hit rate of the full collection: about 1.1%.
SMILES,S1P4 agonist,p97 inhibitor,SUMO HTRF inh,S1P4 antagonist,Redox H2O2 prof,S1P3 antagonist
Cc1c(N2C(=O)c3ccc4c5c(ccc(c35)C2=O)CC4)c(=O)n(-c2ccccc2)n1C,i,i,55.7,i,i,i
CCOc1c(Cl)cc(C(=O)Nc2cccc(C(=O)O)c2)cc1Cl,i,i,i,i,i,i
COc1cc2nc(CN3CCN(c4ncc(C(F)(F)F)cc4Cl)CC3)[nH]c(=O)c2cc1OC,nt,nt,i,nt,nt,i
c1coc(C2=Nc3cccc4cccc(c34)N2)c1,i,i,94,i,i,i
CCc1ccc2c(c1)C(NC(C)=O)C(=O)N2CCN1CCOCC1 (configuration not stated),nt,nt,60.5,nt,nt,nt
CCOc1ccc(S(=O)(=O)N2CCN(S(=O)(=O)c3ccc(OCC)cc3)C(C)C2)cc1 (configuration not stated),i,i,i,i,i,70.8
CCN(CC)C(=O)c1c(NC(=O)c2ccccc2)sc(C)c1C,i,15,i,i,i,nt
CCCCCSc1nc2c(c(=O)[nH]c(=O)n2C)n1CCc1ccccc1,nt,nt,i,nt,nt,102.2
Cc1ccc(NC(=S)Nc2cccc3cnccc23)cc1,i,i,100,i,i,i
Cc1ccccc1C(OCC(O)CN1CCN(CCO)CC1)c1ccccc1 (configuration not stated),nt,nt,i,nt,nt,nt
CS(=O)(=O)Nc1ccc(C2=NN(S(=O)(=O)c3ccc(F)cc3)C(c3ccco3)C2)cc1 (configuration not stated),i,i,i,i,i,i
CC(/C=C1\SC(=S)N(NS(=O)(=O)c2ccccc2)C1=O)=C\c1ccccc1,i,i,i,i,nt,i
CNC(=O)/C(C#N)=c1\s/c(=C/C(=O)OC)c(=O)n1-c1ccccc1,i,i,i,i,i,nt
O=c1c(O)c(-c2ccc(O)cc2O)oc2cc(O)cc(O)c12,i,49.2,i,i,i,i
Clc1ccc(-n2cnnn2)cc1,i,i,i,i,i,i
COc1ccc(C(=O)NC(=O)COC(=O)c2ccc3ncsc3c2)cc1,i,i,68,i,i,i
O=C(CNS(=O)(=O)c1ccc(Br)s1)NCCc1ccc(Cl)cc1,nt,nt,i,nt,nt,nt
CCCCN(c1ccccc1)S(=O)(=O)c1cccc2cccnc12,i,i,i,i,nt,i
Cc1cc(C(=O)CN2C(=O)NC3(CCCC3)C2=O)c(C)n1-c1ccc2c(c1)OCO2,i,i,i,i,i,i
CC(NC(=O)c1ccc(N(C)C)cc1)C1CC2CCC1C2 (configuration not stated),i,i,i,34,i,nt
CC(C)(C)c1ccc(C(=O)NCCCNC(=O)c2ccco2)cc1,nt,nt,i,nt,nt,nt
O=C(N/N=C/c1ccccc1)c1n[nH]c2c1CCCC2,i,i,i,i,i,i
CC(NC(=O)COC(=O)c1ccc(N(C)C)cc1)c1ccccc1 (configuration not stated),i,i,i,i,i,i
N#Cc1cnn2c(-c3ccccc3)ccnc12,i,i,50.3,i,i,nt
O=C(N/N=C/c1ccncc1)c1cccc(NC(=O)c2ccc(Cl)cc2)c1,i,i,62.0,i,i,i
SMILES,S1P4 agonist,p97 inhibitor,SUMO HTRF inh,S1P4 antagonist,Redox H2O2 prof,S1P3 antagonist
O=C(CN1C(=O)CSc2ccc(S(=O)(=O)N3CCOCC3)cc21)NCCCN1CCCCC1,nt,nt,i,nt,nt,nt
Cc1nc(S/C(=C/c2ccc(OCc3ccc(C(=O)O)cc3)cc2)C(=O)O)n[nH]1,i,i,58.4,i,i,i
Cc1ccc(NC(=O)CN2C(=O)S/C(=C/c3ccc(-c4cccc(C(=O)O)c4)o3)C2=O)cc1,i,i,80.8,i,i,i
Cc1ccc(C(=O)O)cc1-c1ccc(/C=C2\SC(=O)N(CC(=O)Nc3ccccc3)C2=O)o1,i,i,84.9,i,i,i
Cc1cccc2sc(NNC(=O)C3COc4ccccc4O3)nc12 (configuration not stated),i,i,i,i,i,i
Cc1ccc(-c2nnn(CCC(=O)NC3CCCC3)n2)cc1,i,i,i,i,i,i
O=C1c2ccccc2S(=O)(=O)N1Cc1ccccc1[N+](=O)[O-],nt,nt,i,nt,nt,nt
Cc1cccc2c1NC(=O)C2(c1ccc(O)cc1)c1ccc(O)cc1,i,i,i,98.4,i,nt
Cc1cccn2cc(-c3ccc(S(=O)(=O)N4CCOCC4)cc3)nc12,i,i,55.6,i,i,i
Cc1ccc(-n2c(SCC(=O)N(C)C3CCS(=O)(=O)C3)nc3ccccc3c2=O)cc1 (configuration not stated),i,i,i,i,i,i
